PubChem BioAssay AID2501 (Southern Research Specialized Biocontainment Screening …, 2010)
The campaign covered roughly 2,200 compounds. About 1,200 (55%) were called active. The limit is not given here; nearly all actives have IC50 up to about 92 µM. The set was probably picked from earlier hits. Some of the results follow.

Test: counter assay for TAg ATPase ADP read-out – biochemical, ADP-Hunter, fluorescence, counter-screen (AID 2501);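 also: purified T antigen ATPase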
Conditions: series mostly up to 100 µM

SMILES	IC50
Cc1cc(/C=C2\SC(=S)NC2=O)c(C)n1-c1cccc(O)c1	inactive
CC1=C(C(=O)OCC(C)C)C(c2cccs2)NC(=S)N1 (stereo unspecified)	inactive
O=C(Cn1sc2ccccc2c1=O)NC12CC3CC(CC(C3)C1)C2	inactive
Nc1ccc(Nc2nc3ccccc3[nH]2)cc1	6.24 µM (active)
O=C(O)c1cc(Nc2cc(Cl)c3nonc3c2[N+](=O)[O-])ccc1O	inactive
Cc1n[nH]c(=O)nc1Nc1ccc(O)cc1	2.48 µM (active)
Cc1ccc(Cn2c(=S)[nH]c3ccc(N4CCOCC4)cc3c2=O)o1	inactive
Cc1c(-c2ccccc2)oc2c(C(=O)OCC(=O)Nc3ccc(C(N)=O)cc3)cccc2c1=O	inactive
CCCn1c(=O)c2ccccc2n2c(=S)[nH]nc12	3.07 µM (active)
O=C(O)C(c1ccccc1)N1C(=O)/C(=C\c2ccc(O)c(O)c2)SC1=S (stereo unspecified)	8.33 µM (active)
COc1ccc(/C=C(/C#N)C(=O)Nc2ccc(O)cc2)cc1C(=O)O	2.62 µM (active)
O=C(Cn1c(=O)n(Cc2ccco2)c(=O)c2c3c(sc21)CCCCC3)Nc1ccccc1	inactive
Nc1nc2ccc(N3CCOCC3)cc2s1	3.09 µM (active)
O=C(N/N=C/c1ccc(O)c(O)c1)c1cc(-c2ccccc2)nc2ccccc12	36 µM (active)
CCn1c(=O)n(CC)c2cc(N)ccc21	4.09 µM (active)
CC(C)CCn1c(=O)c2ccccc2n2c(=S)[nH]nc12	10.9 µM (active)
CN(C)c1ccc(N2C(=O)CC(Nc3ccc(N4CCOCC4)cc3)C2=O)cc1 (stereo unspecified)	4 µM (active)
CCOc1ccccc1N1CSC2=C(C#N)C(c3c(OC)ccc4ccccc34)CC(=O)N2C1 (stereo unspecified)	81.2 µM (active)
N=C1/C(=C\c2ccc(SCc3ccco3)o2)C(=O)N=C2SC=NN12	inactive
CCOc1cc(/C=C/c2cc(C(F)(F)F)[nH]c(=O)n2)ccc1O	6.98 µM (active)
COc1ccc(N(CC(=O)NCCc2cccc(C)c2)S(=O)(=O)c2c(C)noc2C)cc1	inactive
O=C(O)CCC1c2cc3c4cc2OC2Oc5cc6c(cc51)C(CCC(=O)O)c1cc5c7cc1OC(O6)c1cc6cc(c1)Oc1cc(cc(C(=O)O)c1)Oc1cc8cc(c1)C(Oc1cc(c(cc1C5CCC(=O)O)C3CCC(=O)O)OC(O4)c1cc(cc(c1)Oc1cc(cc(C(=O)O)c1)O8)Oc1cc(cc(C(=O)O)c1)Oc1cc(cc2c1)Oc1cc(cc(C(=O)O)c1)O6)O7 (stereo unspecified)	inactive
CCOc1ccc(/C=N/n2nnnc2N)cc1O	3.62 µM (active)

SMILES	IC50
COc1ccc(-c2nc(O)c3cnccn23)cc1	6.67 µM (active)
COc1cc(/C=N/NC2=NCCCCC2)ccc1O	4.15 µM (active)
CN(C)c1nc(NCc2ccccc2)nc(N/N=C/c2ccc(Cl)cc2Cl)n1	inactive
COc1ccc(NC2CCCN(C(=O)CCCn3cncn3)C2)cc1 (stereo unspecified)	11.5 µM (active)
CS(=O)(=O)N1CCc2cc(C(=O)Nc3ccc(O)cc3)ccc21	7.2 µM (active)
CCS(=O)(=O)N1CCC(C(=O)NCCN2CCOCC2)CC1	inactive
O=S(=O)(O)c1cccc2cccc(Nc3ccccc3)c12	19.5 µM (active)
CN(C(=S)Nc1cccnc1)c1ccc(O)cc1	40.6 µM (active)
O=C1NN(c2cccc(Br)c2)C(=O)/C1=C\c1ccc(O)cc1	11.6 µM (active)
O=C1OC(c2ccc(Cl)cc2)=N/C1=C\C=C\c1ccco1	inactive
CC(=O)Oc1ccc(C(=O)Nc2ccccc2C(=O)N2CCCCC2)cc1	inactive
COc1ccc(N=c2scc(C)n2CCCN2CCCC2=O)cc1	6.36 µM (active)
C[C@@H]1O[C@@H](OC2C(O)C(OCCc3ccc(O)c(O)c3)OC(CO)C2OC(=O)/C=C/c2ccc(O)c(O)c2)[C@H](O)[C@H](O)[C@H]1O (stereo partly specified)	6.02 µM (active)
Cc1ccnc(-n2sc3ccccc3c2=O)n1	9.06 µM (active)
C/C(=N\NC(=O)CSCc1ccc([N+](=O)[O-])cc1)c1ccccc1	inactive
CC(NCC(=O)Nc1cc(S(=O)(=O)N2CCCCCC2)ccc1Cl)c1ccccc1 (stereo unspecified)	inactive
O=C(c1nnsc1S(=O)c1ccc(Cl)cc1)N1CCOCC1 (stereo unspecified)	inactive
Oc1c(C(c2ccco2)N2CCN(C(c3ccccc3)c3ccccc3)CC2)sc2ncnn12 (stereo unspecified)	inactive
CCOc1ccc(NC(=O)c2nnn(CC(=O)Nc3ccccc3OC)c2N)cc1	inactive
O=[N+]([O-])c1c(Nc2ccc(O)cc2)cc(Cl)c2nonc12	26.9 µM (active)
CCn1c(Cc2ccccc2)nnc1SCC(=O)Nc1ccc(N2CCOCC2)c(Cl)c1	inactive
COc1cccc(C(c2sc3nc(C)nn3c2O)N2CCN(c3ccccc3F)CC2)c1 (stereo unspecified)	inactive
CC(=O)c1cccc(S(=O)(=O)N2CCCC(c3nc(-c4ccc(C)o4)no3)C2)c1 (stereo unspecified)	inactive
